In the library only some 3.5% were active in any assay of this set; here they are far more common.
TEAD-YAP block = TEAD-YAP interaction inhibition, primary screen, TEAD-YAP interaction inhibitor project, luminescence, HEK-TIYL cells | TEAD-Gal4/YAP UAS-luciferase luminescence | inhibition, % at 9.12 µM | hit rate 1.4% among 640,000; in the data active = inhibition above about 32%;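 also: 0% = median of test compound wells and 100% = reference inhibitor wells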
MITF inh = MITF inhibitors, primary screen, biochemical, AlphaScreen, human. AlphaScreen MITF homodimerization, bead proximity signal. hit rate 0.91% among 650,000. inhibition, % at 2.6 µM; in the data active = inhibition above about 50%;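 also: 0% = vehicle wells with protein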
GPR151 activ = activators of human GPR151, primary screen, cell-based, PathHunter beta-arrestin, luminescence. PathHunter beta-arrestin GPR151 cells. G-protein coupled receptor 151 (Homo sapiens), Q8TDV0. AID 1508602, 2020. hit rate 1% among 650,000. activation, % at 11.2 µM; in the data active = activation above about 4.9%;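 also: 0% = median of compound wells and 100% = cells with positive control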
Target sequence (Q8TDV0 whole entry, looked up): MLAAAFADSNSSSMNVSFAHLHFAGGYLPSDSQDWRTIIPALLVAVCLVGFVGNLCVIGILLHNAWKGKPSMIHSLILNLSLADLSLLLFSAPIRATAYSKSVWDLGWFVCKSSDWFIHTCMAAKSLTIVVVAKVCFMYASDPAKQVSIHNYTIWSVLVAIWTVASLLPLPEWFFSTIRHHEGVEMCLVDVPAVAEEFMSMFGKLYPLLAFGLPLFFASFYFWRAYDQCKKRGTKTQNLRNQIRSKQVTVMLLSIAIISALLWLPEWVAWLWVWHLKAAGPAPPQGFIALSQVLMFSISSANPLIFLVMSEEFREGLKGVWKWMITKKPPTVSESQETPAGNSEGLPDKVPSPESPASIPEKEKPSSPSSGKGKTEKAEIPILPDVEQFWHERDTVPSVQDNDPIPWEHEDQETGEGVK
FBW7 activator = FBW7 E3 ligase activators, primary screen, biochemical, AlphaScreen, human; AID 1259310, 2017; AlphaScreen FBW7–phospho-cyclin E peptide binding, activator screen; hit rate 0.13% among 650,000; F-box/WD repeat-containing protein 7 (Homo sapiens), Q969H0; normalized activity (activation), % at 26.1 µM; in the data active = normalized activity above about 1.9%;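 also: purified mutant Fbw7 with reduced substrate affinity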
The depositor's hits bear a star.

SMILES	TEAD-YAP block	MITF inh	GPR151 activ	FBW7 activator
COc1ccc(C2CC(=O)C3=C(C2)NC(C)=C(C(=O)OCC(C)C)C3c2ccc(Cl)cc2)cc1 (stereo unspecified)	14.0	16.5	-2.0	0.3
CCOC(=O)CC(NS(=O)(=O)c1cc(OC)ccc1OC)c1cccc([N+](=O)[O-])c1 (stereo unspecified)	0.3	-5.0	-0.5	-0.2
COc1ccc(Cc2nnc(Nc3ccccc3C)[nH]c2=O)cc1	6.7	12.2	-1.3	0.0
COc1ccc(N2CC(CNC(=O)Nc3ccc(Cl)cc3)CC2=O)cc1 (stereo unspecified)	7.5	12.2	0.9	0.2
COc1ccc(C(=O)Nc2cc(C(N)=O)ccc2OC)cc1	1.0	-8.8	0.2	-0.3
Oc1ccccc1/C=N/N1CCN(Cc2ccc(Cl)cc2)CC1	2.5	0.2	4.3	-0.2
O=C(Cc1ccccc1)N/N=C/c1cccc(Br)c1	-37.1	10.4	-0.4	0.0
CCN(CC)CCCn1c(-c2ccc(Br)cc2)cn2c3ccccc3nc12	-3.2	19.6	1.7	2.2*
Cc1ccc(-n2cc(-c3ccccc3)c3c(NCC(C)O)ncnc32)cc1Cl (stereo unspecified)	-15.0	-5.3	2.0	-0.1
Cc1nc(SCc2nnc(-c3ccccc3)o2)c(C#N)c(C)c1C	92.1*	-3.2	0.1	-0.4
CCC(=O)Nc1cc(-c2nc3cc(C(C)C)ccc3o2)ccc1Cl	45.7*	-2.6	-0.3	0.2
COc1ccc(CN2CCN(S(=O)(=O)c3ccc(NC(C)=O)cc3)CC2)cc1OCc1ccccc1	35.4*	46.1	0.7	-0.1
COc1ccccc1NC(=O)CSc1nnc(-c2ccccn2)n1-c1ccccc1OC	42.2*	15.1	1.8	0.0
CC(=O)c1ccc(NC(=O)CSc2nc(-c3ccc(C)cc3)ns2)cc1	-28.5	13.4	-1.9	0.0
O=C(NCCc1ccccc1)c1cc(F)c(F)cc1Cl	34.5*	5.9	-1.8	0.5
CNC(=S)NCCNc1nc2c(C)c(C)ccc2cc1C#N	-0.8	-5.2	1.2	0.1
O=C(NCC1(O)CCCCC1)c1ccc(OC2CCN(C(=O)C3CC3)CC2)cc1	-12.3	-0.7	-1.4	-0.1
CC(C)n1cnc2c(NC3CCN(Cc4ccccc4)CC3)nc(Nc3ccncn3)nc21	71.4*	14.7	-2.6	0.3
CC1CCCC(C)N1CCNc1nc2ccccc2c2nc(-c3cccnc3)nn12 (stereo unspecified)	80.7*	3.0	-0.3	0.5
Cc1ccc(OCC(=O)N/N=C/c2cc([N+](=O)[O-])ccc2F)cc1	60.0*	17.2	-0.9	0.2
Cc1ccccc1-n1c(O)c(C=Nc2ccccc2F)c(=O)[nH]c1=O	0.9	-0.5	4.2	0.0
Cc1onc(-c2ccccc2Cl)c1C(=O)Nc1ncc([N+](=O)[O-])s1	0.0	7.3	-0.1	0.0
Cc1cc(NC(=O)CN2C(=O)C3C4CCC(C4)C3C2=O)c(C)cc1Br (stereo unspecified)	7.2	-16.3	0.0	-0.2
C=CCn1c(SCC(=O)Nc2ccc(OC)cc2)nnc1-c1ccc(OC)cc1	-0.9	-1.3	-0.6	0.0
COc1ccc(-c2noc(C3CCCN(C(=O)c4c(F)cccc4F)C3)n2)cc1OC (stereo unspecified)	8.5	-9.6	2.4	-0.1
SMILES	TEAD-YAP block	MITF inh	GPR151 activ	FBW7 activator
C=CCN=C1NN=C(c2ccc3c(c2)OCCO3)CS1	50.6*	6.5	0.0	-0.3
CCN(CC)Cc1c(C(=O)N/N=C/c2cccc(OC)c2O)nnn1-c1nonc1N	13.8	60.0*	-0.7	-0.4
O=c1c(Cl)c(Cl)cnn1-c1ccc(Cl)c(C(F)(F)F)c1	85.7*	3.8	2.3	0.1
COc1ccc2nc(N3CCC(NCC(C)C)CC3)nc(C)c2c1	-5.3	-35.1	-1.8	0.3
c1ccc(-c2nc(NC3CCCCC3)cc(-c3cccnc3)n2)nc1	69.2*	18.9	-0.6	-0.8
O=C(O)COc1cc([N+](=O)[O-])cc2cccnc12	-4.0	15.8	2.6	-0.6
CCNC(=O)CNS(=O)(=O)c1ccc(I)cc1	7.7	-1.4	1.2	0.1
COc1ccc(Nc2nc3[nH]c(=O)cc(O)c3s2)cc1	-6.9	-16.9	0.0	-0.1
Cc1ccc(N=c2c([N+](=O)[O-])nn(-c3ccc4c(c3)OCCO4)n2O)c(Cl)c1	46.9*	-3.9	1.2	-0.1
CCCN(C(=O)c1cccs1)c1nnc(-c2cccnc2)s1	-46.1	3.7	1.4	-0.1
COc1ccc2cc3c(N)nn(C(=O)c4ccccc4C)c3nc2c1	44.5*	-1.5	0.1	-0.1
O=C1/C(=C\C=C/c2ccco2)C(C(F)(F)F)=NN1c1ccccc1	4.7	65.2*	-1.1	-0.2
Cc1nc2sccn2c1C(=O)N1CCN(c2cccc(C(F)(F)F)c2)CC1	57.6*	14.2	-0.6	0.7
CCN(C(=O)C(=O)N(CC)c1ccccc1)c1ccccc1	-14.7	4.5	-0.5	0.0
Cc1ccc(S(=O)(=O)Nc2ccccc2C(=O)Nc2nc(-c3ccc(Br)s3)cs2)cc1	52.9*	-4.6	1.0	0.0
COc1ccc(-c2cc(=O)c3cc(C)ccc3o2)cc1	18.1	-8.8	-4.9	-0.1
O=C(CNC1CCCCCC1)Nc1ccc(C(=O)N2CCCCC2)cc1	10.6	44.1	-1.0	0.0
CCCc1cc(C(=O)Nc2cccc(O)c2)no1	74.4*	7.2	-4.7	0.7
Cc1ccc(-c2c(Nc3cccc(F)c3)c(=O)c2=O)cc1	49.7*	8.7	-0.3	0.1
CC1=C(C(=O)OCCc2ccccc2)C(c2ccccc2[N+](=O)[O-])C2=C(CCCC2=O)N1 (stereo unspecified)	47.9*	11.8	-0.5	-0.2
COc1ccc(C(=O)N/N=C/c2cc(OC)c(O)c(OC)c2)cc1OC	-21.2	9.3	-1.5	0.2
CC(C(=O)OCc1ccc(F)cc1)N1C(=O)C(=O)c2cc(Br)ccc21 (stereo unspecified)	-0.3	53.4*	1.3	0.1
CCSc1ccccc1C(=O)Nc1ccc(-c2nc(C)no2)cc1	-41.4	-8.6	-0.5	-0.1
CCOC(=O)c1oc2ccccc2c1NC(=O)c1ccc(C#N)cc1	-4.3	0.8	1.5	0.1
COc1ccc2[nH]c(C)cc(=O)c2c1	10.7	12.1	0.6	0.1
SMILES	TEAD-YAP block	MITF inh	GPR151 activ	FBW7 activator
CCOc1cc(/C=N/NC(=O)Cn2c3ccccc3c(=O)c3ccccc32)ccc1O	58.7*	-11.8	1.8	0.0
c1ccc(-n2cnc3c(NCCN4CCOCC4)nc(Nc4ccncn4)nc32)cc1	29.1	10.1	-0.7	0.1
CN(c1ccc(Br)cc1)S(=O)(=O)c1ccc2c(c1)oc(=O)n2C	34.0*	9.3	0.8	-0.2
CC(=O)Nc1ccc(Nc2nc(Nc3ccc(-n4ccnc4)cc3)nc3c2ncn3-c2ccccc2)cc1	52.0*	9.8	1.8	-0.2
CCOCC(=O)Nc1cc(-c2cn3nc(OC)ccc3n2)ccc1F	67.9*	-9.7	-5.7	0.0
CN(C)CCn1c2ccccc2c2cnc(N)c(C#N)c21	93.3*	3.4	2.4	0.0
CCOC(=O)CSC1=C(C#N)C(c2ccco2)C(C(=O)Nc2ccccc2F)=C(C)N1 (stereo unspecified)	45.1*	11.5	0.8	0.2
CNC(=O)c1ccccc1Nc1cc(NC(=O)Cc2ccc(OC)cc2)ncc1C#N	39.6*	-9.8	-0.1	-0.1

Assay outcomes (PubChem BioAssay)
